# Measurements taken from PubChem BioAssay (NCI).
# “And” between values parts separate entries of the source, which are not always exact repeats. Identical values can stand only once. The panel holds about 83,000 compounds, 20% with a hit somewhere; the sample as a whole holds those more often.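 The test compound was applied at a single concentration to cells in 96-well plates for 48 hours, and percent growth was recorded.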 The source made the active and inactive calls. The calls were made as follows: active = growth percent below 10; inactive = the rest.
# Test system: MDA-MB-468 breast
# Assay: NCI-60 one-dose screen, 48 h (100 = growth as untreated, 0 = no growth, -100 = all killed)
# Details: 10 µM unless noted
row,Compound,growth
1,COc1ccc(-c2nc(C(Cl)Cl)nc3cc(-c4ccccc4)nn23)cc1,-55.8% (active)
2,c1ccc2c(c1)oc1cc3c(cc12)nnc1cccn13,108% (inactive)
3,Cc1cc(/C=C2\SC(=Nc3ccccc3)N(C3CCCC3)C2=O)c(C)n1-c1ccc(Cl)cc1,-84.2% (active)
4,NC1=NC(c2ccccc2OS(=O)(=O)c2ccc(Br)cc2)n2c(nc3ccccc32)N1 (stereo not drawn),104% (inactive)
5,Nc1c2ccccc2nc2ccccc12,-45.4% (active) and 2.95% (active) and 23% (inactive)
6,COC(=O)[C@@H](NC(=O)[C@@H](OC)[C@@H]1Cc2cc3cc(OC4CC(OC5CC(O)C(O)C(C)O5)C(O)C(C)O4)c(C)c(O)c3c(O)c2C(=O)[C@H]1OC1CC(OC2CC(OC3CC(C)(O)C(O)C(C)O3)C(O)C(C)O2)C(O)C(C)O1)C(C)C (stereo partly drawn),-3.89% (active)
7,CC(C)(C)OC(=O)N1CCc2c(sc3ncnc(N/N=C/c4ccccc4Br)c23)C1,71.5% (inactive)
8,COc1ccc(OC)c(Nc2nc(-c3c(C)nc4sccn34)cs2)c1,24.5% (inactive)
9,CN(C)c1ccc2c(c1)/C(=N/O)c1ccccc1-2,76.9% (inactive)
10,c1cn2cc(-c3ccc4ncn(C5CCCCC5)c4c3)nc(-c3ccc4c(c3)ncn4C3CCCCC3)c2n1,-20.2% (active)
11,Cc1ccc(C(=O)Nc2ccccc2N)cc1,79.1% (inactive)
12,c1ccc2c(-c3nc(-c4c[nH]c5ncccc45)cs3)c[nH]c2c1,108% (inactive)
13,COc1ccc(Nc2cc(C)nc(N3CCN(c4ccnc5cc(Cl)ccc45)CC3)n2)cc1,21.7% (inactive)
